MCF10A rereplic – induces DNA re-replication in MCF 10a normal breast cells; Potency, µM (doses to about 46.1 µM), hits mostly activators; AID 624296; MCF 10A DNA re-replication, Hoechst nuclear intensity, 48 h; hit rate 2.9% among 350,000; further: nearly all actives have a fitted effect of over 50% in size
SW480 rerep – inducers of DNA re-replication in SW480 colon cancer cells; Potency, µM (doses to about 46.1 µM), usual class: activators; AID 624297; hit rate 1.8% among 340,000; SW480 DNA re-replication, Hoechst DNA content imaging, 48 h; further: nearly all actives have a fitted effect of over 55% in size
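Readout is total intensity of Hoechst-stained nuclei, excited at 405 nm and collected at 500-530 nm. Compound treatment lasted 48 hr at 37 C in 5% CO2 before staining.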
Giardia kill – Giardia lamblia killing. activity change, % at 7.66 µM, hits read low. Giardia lamblia trophozoite viability. AID 540267. hit rate 0.15% among 340,000; in the data active means activity change below about -80%; inconclusive means between about -30% and that limit;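 further: parasites exposed to compound for two days anaerobically before the ATP read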
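Compounds were tested on trophozoites seeded at 100 cells/well and held 48 hrs at 37 deg C anaerobically. An ATP-based luminescent kit measured the remaining live cells.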
Vif-A3G inh – inhibitors of Vif-APOBEC3G interaction; Q9HC16; HeLa A3G-eYFP + Vif (tagged APOBEC3G with the HIV-1 protein that degrades it), YFP fluorescence, overnight; Potency, µM (series often up to 46.1 µM), actives largely listed as inhibitors; hit rate 0.076% among 410,000; further: nearly all actives have a fitted effect of over 60% in size
Target sequence (Q9HC16 whole entry, looked up): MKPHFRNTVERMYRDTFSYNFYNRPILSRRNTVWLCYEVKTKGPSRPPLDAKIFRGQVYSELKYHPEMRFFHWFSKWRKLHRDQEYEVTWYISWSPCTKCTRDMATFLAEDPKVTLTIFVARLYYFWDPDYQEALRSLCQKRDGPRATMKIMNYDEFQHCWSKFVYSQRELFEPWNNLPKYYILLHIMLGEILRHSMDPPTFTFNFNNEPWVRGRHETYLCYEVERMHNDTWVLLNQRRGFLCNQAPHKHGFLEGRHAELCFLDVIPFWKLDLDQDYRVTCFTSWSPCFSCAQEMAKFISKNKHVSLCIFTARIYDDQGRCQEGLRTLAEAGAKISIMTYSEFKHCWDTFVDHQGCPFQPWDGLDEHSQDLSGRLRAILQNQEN
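Read-out is eYFP fluorescence (Ex 488/Em 500-530) from Vif-expressing HeLa A3G-eYFP cells; more signal means A3G escaped Vif-mediated degradation. Cells plated overnight, compound pinned in, incubated overnight at 37 deg C.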
IL1B secr inh – inhibitors of inflammasome signaling (IL-1 beta secretion) | THP-1 LPS/ATP IL-1B secretion, AlphaLISA, 16 h; stronger effect = lower value | activity change, % at 57.5 µM | AID 743279 | hit rate 4.7% among 360,000; in the data active means activity change below about -50%; inconclusive means mostly about -30% to -49%
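THP-1 cells pretreated 1 hr with compounds (up to 57.5 uM final), then stimulated with LPS (250 ng/mL final) plus ATP (1.25 mM final); secreted IL-1B measured by AlphaLISA after 16 hr, decreased signal indicating inhibition.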
Vif-APOBEC3F blk – inhibitors of Vif-A3F interaction. HeLa A3F-eYFP + Vif (tagged APOBEC3F with the HIV-1 protein that degrades it), YFP fluorescence increase. Potency, µM (series often up to 46.1 µM). hit rate 0.2% among 390,000; further: nearly all actives have a fitted effect of over 65% in size
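HeLa cells stably expressing Vif plus C-terminally eYFP-tagged A3F were seeded, incubated overnight at 37 deg C, dosed with compound, incubated overnight again at 37 deg C. Yellow fluorescence (Ex 488/Em 500-530) reported blocked Vif-mediated A3F-eYFP degradation.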
A number is an active result; - = inactive; ? = inconclusive; . = no result shown; [ ] = dose if it differs, or a comment. The list is not random: actives were taken first. Their share in the collection is about 6.9%. Unless noted, the call rests on the fitted dose curve; in most records, active means well fitted curve in the direction sought with a large enough effect; inconclusive means small, poorly fitted or top-dose-only effect, or another doubt; inactive means no such curve, though single readings can be large; an effect the other way counts as inactive or inconclusive.

SMILES	MCF10A rereplic	SW480 rerep	Giardia kill	Vif-A3G inh	IL1B secr inh	Vif-APOBEC3F blk
OCC1(Cc2ccc(F)cc2F)CCCN(CCCc2ccccc2)C1 (centres undefined)	?	?	-	-	-55	-
CCOC(=O)c1cc(-c2ccc(Cl)cc2)nc2c1c(C)nn2CCC#N	?	-	-	-	?	-
CCN(CC)CCCNC(=O)c1ccc2c(c1)NC(=O)C(CS(=O)(=O)Cc1cccc(Br)c1)N2 (centres undefined)	.	.	.	-	.	-
COc1ccc(S(=O)(=O)N2CCOCC2)cc1NC(=O)c1ccc(Cl)cc1	-	0.23µM	-	-	-	?
CC(=O)c1sc(N/N=C\c2ccccc2O)nc1C	16.4µM	?	-	?	-74.2	?
Cc1ccc(C)c(N(C)S(=O)(=O)c2ccc3[nH]cc(C(=O)NCCN4CCOCC4)c(=O)c3c2)c1	-	-	-	-	-63.1	-
Clc1ccccc1-c1nnc2sc(-c3ccc4c(c3)OCO4)nn12	?	6.51µM	-	?	-	-
Cc1c(C(=O)NCc2ccoc2)oc2ccc3c(c12)C(=O)CC(C)(C)O3	?	-	-	-	-52	-
CCN1/C(=C\C(=S)Nc2ccccc2)Sc2ccccc21	-	-	-	-	-97.1	-
CC1CCCC(NC(=O)C2N(CCCN3CCCC3)C(=O)C3C(C(=O)Nc4cccc(Cl)c4)C4C=CC32O4)C1C (centres undefined)	?	?	-	-	-57.3	-
CCOc1ccccc1NC(=O)C1CCN(S(=O)(=O)Cc2ccccc2)CC1	.	.	.	-	.	-
COc1ccc(S(=O)(=O)N2CCc3ccccc32)cc1NC(C)=O	8.2µM	?	-	-	-	-
CC(NC(=O)c1ccc([N+](=O)[O-])cc1Cl)C1CC2CCC1C2 (centres undefined)	-	-	-	-	-	-
Cc1ccc(C)c(N=Nc2ccc(O)c3ncccc23)c1	16µM	-	-	-	-	-
CCCCCCCCCCOC(=O)C[N+](C)(C)C/C=C(/C)Cl	23µM	-	-	-	?	-
Cc1ccc(NC(=O)Cn2c(=O)c(C(F)(F)F)nc3ccccc32)c(C)c1	.	.	.	-	.	-
O=C(CN1C(=O)c2cccc3cccc(c23)C1=O)NCCN1CCOCC1	1.8µM	-	-	-	-	-
COc1ccc(-c2nsc(NC(=O)c3oc4cc(C)c(C)cc4c3C)n2)cc1	.	.	.	-	.	-
O=C(C(=Cc1ccc(F)cc1)c1ccccc1)c1ccc(O)cc1	?	-	-	-	?	-
O=C(Cc1ccccc1)Nc1ccc(NC(=O)c2ccc(Br)cc2)cc1	-	-	-	-	-	-
Cc1cccc(C(=O)Nc2ccc(C(=O)Nc3ccc(O)cc3)cc2)c1	15µM	-	-	-	-	-
Cc1ccc(Nc2cc(C)nc3ccc(C)cc23)cc1	?	-	-	-	.	-
CCOC(=O)c1sc(Nc2nc3ccc(OC)cc3s2)cc1C	18.4µM	?	-	-	-	-
O=C(Cc1c(F)cccc1Cl)Nc1ccon1	-	-	-	-	-	-
CN(C)c1cccc(-c2cc(Nc3ccc(C(C)(C)C)cc3)ncn2)c1	.	.	.	-	-	.
SMILES	MCF10A rereplic	SW480 rerep	Giardia kill	Vif-A3G inh	IL1B secr inh	Vif-APOBEC3F blk
COc1cc(OC)c(NC(=O)C(C)n2nc(-c3ccc(C)c(C)c3)ccc2=O)cc1Cl (centres undefined)	.	.	.	-	.	-
CCCN1CNC(=S)N(c2ccccc2OC)C1	-	-	-	-	-	-
Cc1cn2c(=O)cc(COc3cccc(NC(=O)c4ccc(C(C)(C)C)cc4)c3)nc2s1	.	.	.	-	.	-
CC1(C)CSC(C)(C)C(=O)N1	-	-	-	-	-	-
O=C(N/N=C\c1c(O)ccc2ccccc12)c1ccc(Cn2cccn2)o1	10.3µM	?	-	-	-	?
Cc1cc(C)c2oc(C(=O)Nc3nc4ccc(Cl)cc4s3)cc(=O)c2c1	.	.	.	-	.	-
CCOC(=O)C1=C(C)N=c2s/c(=C\c3ccc(OCC(=O)O)cc3)c(=O)n2C1c1ccccc1 (centres undefined)	-	-[9.22 µM]	-	-	-	-
CCCCOc1ccc(CNC(=O)c2cc3n(n2)CCCN(Cc2ccc(C)cc2)C3=O)cc1	.	.	.	-	.	-
Cc1ccc(-c2noc(CSc3nnc(Cc4ccccc4)n3-c3cccc(C)c3)n2)cc1	18µM	-	-	-	?	-
CCOC(=O)C1CCN(S(=O)(=O)c2cc(-c3onc(C)c3C)ccc2C)CC1	.	.	.	-	.	-
COc1cc(NC(=O)CN2C(=O)COc3ccc(S(=O)(=O)N4CCCCC4)cc32)cc(OC)c1	-	-	-	-	-	-
CCC[C@@H](CN1CCC[C@H]1CN1C(N)=NC[C@H]1C(C)C)N1C[C@@H]([C@H](C)CC)N(CCCC2CCCC2)C1=N	-	-	-	-	-	-
Cc1ccnc(NC(=O)Nc2ccc3c(c2)N(C)C(=O)CS3)c1	?	?	-	?	?	25µM
CC(C)c1ccccc1NC(=S)NCCCn1ccnc1	0.73µM	-	-	-	-	-
CCOC(=O)c1c(S(=O)(=O)N2CCCC(C(=O)Nc3ccc(OCC)cc3)C2)c(C)n(C)c1C (centres undefined)	.	.	.	-	.	-
O=C1NC[C@@H](CCCCN2C[C@H](Cc3ccccc3)N(CC3CCCCC3)C(=O)C2=O)N(CC2CCCCC2)C1=O	.	.	.	.	-	.
